According to the supplement of paper PMC8728848:
Only a selection was taken, and the strongest signals are over-represented in it overall.

How the values were obtained:
Assay in all cases: glycan array binding signal (z-score within array); higher = stronger binding
Settings in all cases: glycan notation: IUPAC condensed, linker removed
GalNAc6S(b1-4)GlcNAc = target: GalNAc6S(b1-4)GlcNAc
Summary of the method: (§1)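 Glycan array data came from 3228 arrays in the Consortium for Functional Glycomics database, and only arrays with an available protein sequence were kept. Glycan names were put into IUPAC-condensed notation, and columns mapping to the same glycan were averaged. The binding signal is a within-array Z-score, averaged across arrays of one protein sequence run at different concentrations or buffers and across linkers. A negative Z-score can be read as non-binding.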

[1] = target: Glc(a1-4)Glc(a1-4)Glc(a1-4)Glc
Summary of the method: as §1

[2] = target: Glc(a1-6)Glc(a1-6)Glc(a1-6)Glc
Summary of the method: as §1

GlcA(b1-6)Gal = target: GlcA(b1-6)Gal
Summary of the method: as §1

[3] = target: GlcNAc(b1-2)[GlcNAc(b1-4)]Man(a1-3)[GlcNAc(b1-4)][GlcNAc(b1-2)[GlcNAc(b1-6)]Man(a1-6)]Man(b1-4)GlcNAc(b1-4)[Fuc(a1-6)]GlcNAc
Summary of the method: as §1

[4] = target: GlcNAc(b1-3)Gal(b1-4)GlcNAc(b1-2)Man(a1-3)[GlcNAc(b1-3)Gal(b1-4)GlcNAc(b1-2)Man(a1-6)]Man(b1-4)GlcNAc(b1-4)GlcNAc
Summary of the method: as §1

[5] = target: GlcNAc(b1-3)Gal(b1-4)GlcNAc(b1-3)Gal(b1-4)GlcNAc(b1-2)Man(a1-3)[GlcNAc(b1-3)Gal(b1-4)GlcNAc(b1-3)Gal(b1-4)GlcNAc(b1-2)Man(a1-6)]Man(b1-4)GlcNAc(b1-4)GlcNAc
Summary of the method: as §1

[6] = target: GlcNAc(b1-3)Gal(b1-4)GlcNAc(b1-3)Gal(b1-4)GlcNAc(b1-2)[GlcNAc(b1-3)Gal(b1-4)GlcNAc(b1-3)Gal(b1-4)GlcNAc(b1-6)]Man(a1-6)[GlcNAc(b1-3)Gal(b1-4)GlcNAc(b1-3)Gal(b1-4)GlcNAc(b1-2)Man(a1-3)]Man(b1-4)GlcNAc(b1-4)[Fuc(a1-6)]GlcNAc
Summary of the method: as §1

[7] = target: GlcNAc(b1-3)Gal(b1-4)GlcNAc(b1-3)Gal(b1-4)GlcNAc(b1-3)Gal(b1-4)GlcNAc(b1-2)Man(a1-3)[GlcNAc(b1-3)Gal(b1-4)GlcNAc(b1-3)Gal(b1-4)GlcNAc(b1-3)Gal(b1-4)GlcNAc(b1-2)Man(a1-6)]Man(b1-4)GlcNAc(b1-4)[Fuc(a1-6)]GlcNAc
Summary of the method: as §1

[8] = target: GlcNAc(b1-3)Gal(b1-4)GlcNAc(b1-3)Gal(b1-4)GlcNAc(b1-3)Gal(b1-4)GlcNAc(b1-2)[GlcNAc(b1-3)Gal(b1-4)GlcNAc(b1-3)Gal(b1-4)GlcNAc(b1-3)Gal(b1-4)GlcNAc(b1-6)]Man(a1-6)[GlcNAc(b1-3)Gal(b1-4)GlcNAc(b1-3)Gal(b1-4)GlcNAc(b1-3)Gal(b1-4)GlcNAc(b1-2)Man(a1-3)]Man(b1-4)GlcNAc(b1-4)[Fuc(a1-6)]GlcNAc
Summary of the method: as §1

[9] = target: Man(a1-2)Man(a1-6)[Man(a1-3)]Man(a1-6)[Man(a1-2)Man(a1-2)Man(a1-3)]Man
Summary of the method: as §1

[10] = target: Neu5Ac(a2-3)Gal(b1-3)[Fuc(a1-4)]GlcNAc(b1-3)Gal(b1-4)[Fuc(a1-3)]GlcNAc
Summary of the method: as §1

[11] = target: Neu5Ac(a2-3)Gal(b1-3)[Neu5Ac(a2-6)]GalNAc
Summary of the method: as §1

[12] = target: Neu5Ac(a2-3)Gal(b1-4)GlcNAc(b1-2)Man(a1-3)[GlcNAc(b1-2)Man(b1-4)GlcNAc(b1-2)Man(a1-6)]Man(b1-4)GlcNAc(b1-4)GlcNAc
Summary of the method: as §1

[13] = target: Neu5Ac(a2-3)Gal(b1-4)GlcNAc(b1-3)Gal(b1-4)GlcNAc
Summary of the method: as §1

[14] = target: Neu5Ac(a2-3)Gal(b1-4)GlcNAc(b1-3)Gal(b1-4)GlcNAc(b1-3)Gal(b1-4)GlcNAc(b1-2)Man(a1-3)[Neu5Ac(a2-3)Gal(b1-4)GlcNAc(b1-3)Gal(b1-4)GlcNAc(b1-3)Gal(b1-4)GlcNAc(b1-2)Man(a1-6)]GalNAc
Summary of the method: as §1

[15] = target: Neu5Ac(a2-3)Gal(b1-4)GlcNAc(b1-6)[Gal(b1-3)]GalNAc
Summary of the method: as §1

[16] = target: Neu5Ac(a2-3)Gal(b1-4)[Fuc(a1-3)]GlcNAc(b1-3)GalNAc
Summary of the method: as §1

[17] = target: Neu5Ac(a2-3)[GalNAc(b1-4)]Gal(b1-4)GlcNAc
Summary of the method: as §1

[18] = target: Neu5Ac(a2-6)Gal(b1-4)GlcNAc(b1-2)Man(a1-3)[GlcNAc(b1-2)Man(b1-4)GlcNAc(b1-2)Man(a1-6)]Man(b1-4)GlcNAc(b1-4)GlcNAc
Summary of the method: as §1

[19] = target: Neu5Ac(a2-6)Gal(b1-4)GlcNAc(b1-2)Man(a1-3)[Neu5Ac(a2-6)Gal(b1-4)GlcNAc(b1-2)Man(a1-6)]Man(b1-4)GlcNAc(b1-4)GlcNAc
Summary of the method: as §1

[20] = target: Neu5Ac(a2-6)Gal(b1-4)GlcNAc(b1-2)Man(a1-3)[Neu5Ac(a2-6)Gal(b1-4)GlcNAc(b1-2)Man(a1-6)]Man(b1-4)GlcNAc(b1-4)[Fuc(a1-6)]GlcNAc
Summary of the method: as §1

[21] = target: Neu5Ac(a2-6)Gal(b1-4)GlcNAc(b1-3)Gal(b1-4)GlcNAc(b1-3)Gal(b1-4)GlcNAc(b1-2)Man(a1-3)[Neu5Ac(a2-6)Gal(b1-4)GlcNAc(b1-3)Gal(b1-4)GlcNAc(b1-3)Gal(b1-4)GlcNAc(b1-2)Man(a1-6)]GalNAc
Summary of the method: as §1

[22] = target: Neu5Ac(a2-6)GalNAc(b1-4)GlcNAc6S
Summary of the method: as §1

[23] = target: Neu5Ac(a2-8)Neu5Ac(a2-8)Neu5Ac(a2-3)[Gal(b1-3)GalNAc(b1-4)]Gal(b1-4)Glc
Summary of the method: as §1

[24] = target: Neu5Ac9Ac(a2-6)Gal(b1-4)GlcNAc
Summary of the method: as §1

B1: BabA (Helicobacter pylori), O52269_HELPY (protein)
chain: AEDDGFYMSAGYQIGEAAQMVKNTKGIQELSDNYENLSNLLTRYSTLNTLIKLSADPSAVNAARENLGASAKNLIGDTKNSPAYQAVLLAINAAVGFWNVVGYVTQCGGNANGQKSTSSTTIFNNEPGYRSTSITCSLNGHMPGYYGPMSIENFKKLNEAYQILQTALKNGLPALKENNGTVNVTYSYTCSGEGNDNCSLQTTGVTNQNNGTKTETQTIDGKSVTTTISSKVVDSQ
- glycan array binding signal (z-score) (GalNAc6S(b1-4)GlcNAc): -0.764
- glycan array binding signal (z-score) [1]: 0.344
- glycan array binding signal (z-score) [2]: 0.59
- glycan array binding signal (z-score) (GlcA(b1-6)Gal): -0.267
- glycan array binding signal (z-score) [3]: -0.373
- glycan array binding signal (z-score) [4]: 0.363
- glycan array binding signal (z-score) [5]: 4.69
- glycan array binding signal (z-score) [6]: 3.66
- glycan array binding signal (z-score) [7]: 2.94
- glycan array binding signal (z-score) [8]: 2.92
- glycan array binding signal (z-score) [9]: -0.83
- glycan array binding signal (z-score) [10]: 0.749
- glycan array binding signal (z-score) [11]: 0.266
- glycan array binding signal (z-score) [12]: -1.52
- glycan array binding signal (z-score) [13]: -0.291
- glycan array binding signal (z-score) [14]: 9.34
- glycan array binding signal (z-score) [15]: 1.93
- glycan array binding signal (z-score) [16]: 0.626
- glycan array binding signal (z-score) [17]: -0.627
- glycan array binding signal (z-score) [18]: -0.829
- glycan array binding signal (z-score) [19]: -0.571
- glycan array binding signal (z-score) [20]: 1.19
- glycan array binding signal (z-score) [21]: 5.39
- glycan array binding signal (z-score) [22]: -0.637
- glycan array binding signal (z-score) [23]: 0.344
- glycan array binding signal (z-score) [24]: -0.224
